Assay outcomes: PubChem, National Center for Advancing Translational Sciences (NCATS)
This is a sample that favours compounds with a hit; in the whole collection about 1.1% have one here.
gsp antagonist: antagonists of gsp mutant (McCune-Albright syndrome); gsp-mutant cells, cAMP HTRF, 30 min; Potency, µM (series often up to 76.9 µM), for inactives: top-dose activity change, negative = inhibition, hits mostly inhibitors; 340,000 tested, 0.4% active; calls by dose curve; cell line not stated here;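 also: intracellular cAMP measured with PDE inhibitor Ro 20-1724 present during compound exposure; potency is read from the fitted curve at half-maximal effect; % is scaled to controls: 0 for no effect and ±100 for the full control effect; nearly all actives have a fitted effect of over 65% in size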
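G418-selected cells were plated in DMEM/10% FBS for 16-24 h at 37C, then treated with compounds plus the PDE inhibitor […] (300 uM solution added) for 30 min at 37C. Intracellular cAMP was measured by HTRF after 30 min lysis at room temperature.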
gsp ag: agonists of gsp mutant (McCune-Albright syndrome); gsp mutant cells, cAMP HTRF, 30 min; Potency, µM (top dose mostly 76.9 µM), for inactives: top-dose activation (cAMP increase), usual class: activators; 340,000 tested, 0.13% active; active = well fitted activation curve with a large enough effect; inconclusive = small, poorly fitted or top-dose-only effect, or another doubt; inactive = no such curve, though single readings can be large or run the other way; cell line not stated here;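 also: phosphodiesterase inhibitor Ro 20-1724 added with compounds to block cAMP breakdown; potency is read from the fitted curve at half-maximal effect; nearly all actives have a fitted effect of over 60% in size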
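Cells in DMEM/10% FBS with G418 were pretreated with compounds in DMSO plus […] (300 uM stock) for 30 min at 37C. cAMP was measured by HTRF (cAMP-d2 plus anti-cAMP antibody-K) after 30 min at room temperature.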
TRPV1 agonist: human TRPV1 agonism. activation, % at 8.33 µM. 320,000 tested, 0.19% active. Q8NER1. TRPV1-expressing cells, Fluo-8 calcium influx, agonist mode. AID 540275; in the data active = activation above about 80%; inconclusive = between about 30% and that limit; also: 0% is about no effect
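Cells expressing TRPV1 were dye-loaded with Fluo-8 and read kinetically: 10 s baseline, 3 min after compound (agonist portion), then 2 min after EC20 capsaicin (allosteric enhancer portion). Calcium-bound dye fluorescence at 480/520 nm.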
RXFP1 antagonist: RXFP1 (human) relaxin receptor antagonism | HEK293-RXFP1, relaxin-stimulated cAMP HTRF, 30 min; active compounds read low | AID 1259400 | Q9HBX9 | activity change, negative = inhibition, % at 57.5 µM | 350,000 tested, 0.59% active;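 active = activity change of -60% or lower, but not beyond a set lower limit; inconclusive = change between -60% and -40%, or beyond the set limit; inactive = change above -40%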; also: % is scaled to controls: 0 for no effect and ±100 for the full control effect
Target sequence (Q9HBX9 whole entry, looked up): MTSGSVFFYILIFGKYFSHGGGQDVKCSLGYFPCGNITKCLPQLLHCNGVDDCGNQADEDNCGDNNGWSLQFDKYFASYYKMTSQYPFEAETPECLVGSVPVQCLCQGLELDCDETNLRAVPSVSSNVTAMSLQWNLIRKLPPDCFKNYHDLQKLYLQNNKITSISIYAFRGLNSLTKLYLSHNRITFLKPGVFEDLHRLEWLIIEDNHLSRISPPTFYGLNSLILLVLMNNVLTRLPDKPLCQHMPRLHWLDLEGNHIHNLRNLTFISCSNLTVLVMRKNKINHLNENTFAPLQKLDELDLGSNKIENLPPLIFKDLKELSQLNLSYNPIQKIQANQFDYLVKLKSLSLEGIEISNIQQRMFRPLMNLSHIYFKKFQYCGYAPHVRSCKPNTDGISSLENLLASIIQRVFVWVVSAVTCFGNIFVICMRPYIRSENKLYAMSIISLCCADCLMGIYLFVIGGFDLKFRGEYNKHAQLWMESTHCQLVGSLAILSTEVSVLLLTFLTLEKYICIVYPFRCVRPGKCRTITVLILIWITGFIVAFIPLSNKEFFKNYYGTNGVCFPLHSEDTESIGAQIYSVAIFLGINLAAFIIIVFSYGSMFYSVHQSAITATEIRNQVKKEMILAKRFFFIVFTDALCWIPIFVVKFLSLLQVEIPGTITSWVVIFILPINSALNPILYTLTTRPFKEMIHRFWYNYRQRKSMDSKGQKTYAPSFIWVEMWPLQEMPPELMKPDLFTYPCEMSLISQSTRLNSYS
TRPV1 potentiator: enhances activation of the human vanilloid receptor TRPV1 | Q8NER1 | TRPV1-expressing cells, Fluo-8 calcium influx, capsaicin EC20 potentiation | potentiation, % at 8.33 µM | 320,000 tested, 0.02% active; in the data active = potentiation above about 80%; inconclusive = between about 30% and that limit; also: 0% is about no effect
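Cells expressing TRPV1 were dye-loaded with Fluo-8 and read kinetically: 10 s baseline, 3 min after compound (agonist portion), then 2 min after EC20 capsaicin (allosteric enhancer portion). Calcium-bound dye fluorescence at 480/520 nm.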
RXFP1 agonist: agonists of human relaxin receptor RXFP1; HEK293T-RXFP1 cAMP TR-FRET, 30 min; response scale: percent of porcine relaxin response, buffer zero; Potency, µM (titrated, usually from 57.5 µM), for inactives: top-dose activation, hits mostly activators; 370,000 tested, 0.3% active; AID 2676; active = well fitted activation curve with a large enough effect; inconclusive = small, poorly fitted or top-dose-only effect; also: potency is read from the fitted curve at half-maximal effect; % is scaled to controls: 0 for no effect and ±100 for the full control effect; nearly all actives have a fitted effect of over 60% in size
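cAMP rise read by TR-FRET after 30 min, 37C compound exposure (up to 58 uM) in RXFP1-transfected HEK293 cells with Ro 20174 present. EC50 from Hill-equation fits, with 29 nM porcine relaxin as 100% and buffer as basal.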
An asterisk follows results filed as active; u = inconclusive; x = not tested or not shown; [ ] = another dose, or the depositor's remark.

SMILES | gsp antagonist | gsp ag | TRPV1 agonist | RXFP1 antagonist | TRPV1 potentiator | RXFP1 agonist
Cc1ccc(C(=O)COc2nc(C)nc3ccccc23)cc1 | 8% | 8%[15.4 µM] | 12 | -6 | 2 | -3%
Cc1c(C(=O)NC2CCCCC2C)oc2ccccc12 (stereo not given) | 7.1µM* | u | 3 | -6 | 0 | 0%
CCOC(=O)[C@H]1[C@H]2COc3ccc(Br)cc3[C@@H]2N2C(=O)c3ccc(C)cc3NC(=O)[C@@]12C | -10% | x | 80* | x | 13 | 0%
COc1ccccc1OCC(=O)N1CCC(c2nc3ccccc3o2)CC1 | x | x | x | -20 | x | 0%
CCC(C(=O)O)c1ccc(N2Cc3ccccc3C2=O)cc1 (stereo not given) | x | x | x | -13 | x | x
Cc1cc2c(=O)oc(-c3ccc(F)cc3)nc2s1 | -12% | -2%[15.4 µM] | -5 | -10 | 2 | 0%
O=C(O)c1ccccc1-c1ccccc1C(=O)Nc1ccc2c(c1)C(O)c1ccccc1-2 (stereo not given) | x | -9% | x | 4 | x | x
CCOC(=O)C1=C(C)N(C)C(C)=C(C(=O)OCC)C1c1ccc(Cl)cc1 | 5% | -3%[15.4 µM] | -1 | -61* | -3 | 1%
COc1cccc(/C=N/n2c(SC)nnc2-c2ccccc2)c1OC | -13% | -6% | 28 | -7 | -22 | 3%
CCN(C(=O)COC(=O)c1cc(-c2cccs2)nc2ccccc12)C1CCS(=O)(=O)C1 (stereo not given) | -23% | u | 5 | 24 | 3 | 4%
CCSC1=C(C#N)C(c2ccc(Cl)cc2)C2=C(CCCC2=O)N1 (stereo not given) | 45µM* | 9% | 2 | -3 | -3 | 0%
CN1C(=O)/C(=C/c2ccccc2F)Sc2ccc(C(=O)NCC3CCCO3)cc21 (stereo not given) | 32µM* | u | 28 | -9 | 0 | 0%
Cc1cc2c(cc3c(SCc4ccc(Cl)cc4)nnc(C)n32)o1 | x | x | x | -1 | x | 14µM*
Cc1ncc(CO)c2c1Oc1nc(-c3ccccc3F)nc(SCC(=O)N(C)c3ccccc3)c1C2 | 40µM* | -23% | -2 | -91* | -1 | 0%
CN1CCN(C(=O)C23CC4CC(C)(CC(C)(C4)C2)C3)CC1 | 5% | -18% | 8 | 3 | -3 | 1%
O=C(CSCc1ccc(Cl)cc1)NCCSCc1ccco1 | -1% | 8%[15.4 µM] | 26 | -24 | -10 | -1%
Cc1cc(N/N=C\c2ccccc2)nc(-c2ccccc2O)n1 | -12% | -8%[15.4 µM] | 28 | -18 | -10 | -1%
CCN1CCN(C(=O)CCCCCn2c(=O)[nH]c3cc(C(=O)OC)ccc3c2=O)CC1 | -4% | u | 3 | -3 | 4 | 1%
Cc1cc(C)c(S(=O)(=O)N2CCN(C(=O)c3c(C)nn(-c4ccccc4)c3Cl)CC2)c(C)c1 | 25µM* | -5% | x | -15 | x | x
CC(C)(C)c1csc(NC(=O)c2ccc(Cl)s2)n1 | u | -18% | 1 | -101* | u | -1%
CC(C)(C)c1ccc(C(=O)N(Cc2ccc(F)cc2)Cc2ccco2)cc1 | x | x | x | -79* | x | 1%
COc1cccc(NC(=O)COC(=O)c2ccccc2C(=O)N2CCN(c3ccccc3)CC2)c1 | -9% | 5%[15.4 µM] | -1 | -21 | 0 | 1%
COc1cccc(/C=N/n2c(SC)nnc2-c2ccccc2)c1O | 5% | 25% | 89* | 16 | -17 | 2%
CC1CCN(S(=O)(=O)c2ccc3c(c2)N(CC(=O)Nc2ccc(F)c(Cl)c2)C(=O)CO3)CC1 | x | x | x | -36 | x | 3%
Cc1c(C(N)=O)nnn1-c1ccc(Br)cc1 | x | x | x | -14 | x | -1%
SMILES | gsp antagonist | gsp ag | TRPV1 agonist | RXFP1 antagonist | TRPV1 potentiator | RXFP1 agonist
CCOC(=O)C1CCN(C(=O)CCn2c(=O)oc3ccccc32)CC1 | x | 21% | x | -4 | x | x
CC(C)c1ccc(NC2CCCN(C(=O)c3cccc4nccnc34)C2)cc1 (stereo not given) | 8% | u | 85* | 14 | -11 | 4%
O=S(=O)(Nc1cccc(-c2ccc(N3CCCCCC3)nn2)c1)c1ccc(C(F)(F)F)cc1 | u | 0% | 16 | -68* | -2 | 1%
CCC(Sc1ccc2nnc(-c3cccnc3)n2n1)C(=O)O (stereo not given) | 12% | 2.5µM* | -2 | x | -2 | 14µM*
Cc1ccccc1C(=O)Nc1nnc(-c2ccc(C(C)(C)C)cc2)s1 | 32% | 24% | -3 | 4 | 83* | 14%
Cn1cc(CNCc2cnc3ccccn23)c(-c2ccc(Oc3ccccc3)cc2)n1 | -17% | 26% | 0 | 6 | 5 | 1%
O=C(O)CCNc1ccc(NCCC(=O)O)c2c1C(=O)c1ccccc1C2=O | u | u | -1 | -63* | -9 | -115%
CCOC(=O)c1sc2ccccc2c1S(=O)(=O)N1CCN(c2cccc(C)c2C)CC1 | x | x | x | -10 | x | 9%
Cc1ccc(C)c(OC(C)C(=O)Nc2nccs2)c1 (stereo not given) | u | 1% | 25 | -3 | -7 | 0%
O=[N+]([O-])c1ccc(N/N=C/c2cccc(O)c2O)c(S(=O)(=O)N2CCOCC2)c1 | u | 16% | 1 | -1 | 1 | 0%
Cc1ccc2nc(SCCCCOc3ccccc3)[nH]c2c1 | 40µM* | -4% | 19 | -3 | -4 | 4%
CC1(C)C[C@H]2C3=CCC4[C@@]5(C)CC[C@H](O[C@@H]6O[C@H](C(=O)O)[C@@H](O)[C@H](O)[C@H]6O)[C@@](C)(CO)C5CC[C@@]4(C)[C@]3(C)C[C@H](O)[C@@]2(CO)[C@@H](O)[C@@H]1O (stereo not given in full) | 7% | x | x | x | x | x
COc1ccc2[nH]c3c(Cl)ncnc3c2c1 | 19% | 9% | -2 | 20 | -23 | 10%
Cc1cc(C)cc(Oc2nc3c(c(=O)n(C)c(=O)n3C)n2Cc2ccc(F)cc2)c1 | x | x | x | 5 | x | 8%
Cc1cc(C)c(C(=O)N2CCCC(Nc3ccc(F)cc3)C2)o1 (stereo not given) | -1% | u | 83* | 1 | -6 | 0%
CC(C)(C)c1ccc2c(c1)OC(C(=O)N/N=C\c1ccc(-c3cccc(C(=O)O)c3)o1)CO2 (stereo not given) | -25% | 11% | 4 | -74* | -8 | 4%
Cc1ccc(-c2c(C(=O)N/N=C/c3ccc4c(c3)OCO4)nnn2-c2nonc2N)cc1 | 25µM* | 21% | -4 | -7 | 2 | 5%
O=C(Nc1ccsc1C(=O)O)c1ccccc1Cl | u | 0% | -4 | -7 | 3 | 2%
Cc1nc2c(cnn2-c2ccccc2Cl)c(=O)n1-c1ccc(C(C)C)cc1 | 35µM* | -35% | 0 | 7 | u | 0%
COc1ccc(-n2nc(C(=O)NCC(=O)NCCCN3CCCCCC3)c3ccccc3c2=O)cc1Cl | 7% | 0% | -2 | -13 | 81* | 4%
O=C(COc1ccc2ccccc2c1)N1CCN(C(=O)c2ccco2)CC1 | -16% | 12%[15.4 µM] | 6 | -84* | -9 | 3%
